Test [1] deals with Human papillomavirus type 1a protein E7 (residues 44-93). The test can be described thus: HPV1a E7 fragment binders on microarrays, primary screen, biochemical, small-molecule microarray, residues 44-93, 635 nm fluorescence (AID 1108).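 Also: E7 fragment applied at 1 µg/mL in TBST for 1 h at 4 C; score combines spot fluorescence with its signal to noise ratio.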 The conditions noted are these: small-molecule microarray binding, fluorescence 635 nm; higher = more signal.
Test [2] is described as follows: modulators of HCV replicon luciferase signal, primary screen, HCV replication inhibitor project, Huh7 cells, luciferase reporter (AID 1109).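 Also: huh7 hepatoma cells harbouring a luciferase neomycin HCV replicon reporter; luciferase luminescence as measure of HCV replicon replication; test concentration not given here.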 The settings on record: 48 h, higher = more signal. A general note: A replicon is a self-replicating genome or part of one, used to study replication in cells.
Test [3] deals with Left-right determination factor 2 (Homo sapiens) (UniProt O00292). Description: LEFTY2 binders on small-molecule microarrays, primary screen, biochemical, small-molecule microarray, 635 nm fluorescence scan (AID 1110). The settings on record: LEFTY2 binding, higher = more signal.
Test [4] has as its target Calmodulin-1 (Homo sapiens) (UniProt P0DP23). Description: CALM1 binders on microarrays, EGTA buffer, profiling panel, biochemical, small-molecule microarray, Cy5-labelled CALM1 (AID 1111).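 Also: labelled calmodulin applied in Tris saline Tween buffer holding calcium plus EGTA and DTT.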 The conditions noted are these: Cy5-CALM1 binding fluorescence, higher = more signal.
Test [5] has the same target. Description: calcium-bound CALM1 binders on microarrays, profiling panel, artefact control for SMM control-protein annotation, biochemical, small-molecule microarray, Cy5-labelled CALM1, plus calcium (AID 1112).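 Also: score merges spot fluorescence with signal to noise from triplicate slides.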 The settings on record: Cy5-CALM1 binding fluorescence, higher = more signal.
A short description of test [6]: small-molecule microarray binders of probe aWnt5a, primary screen, biochemical, biotinylated probe, 635/667 nm fluorescence (AID 1113).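 Also: score merges 667 nm fluorescence intensity with signal-to-noise per printed feature.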 The settings on record: higher = more signal.
Test [7] in a line: small-molecule microarray binders of probe aShh, primary screen, biochemical, biotinylated probe, 635/667 nm fluorescence (AID 1114).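 Also: probe is biotin-labelled aShh protein from a stem cell growth factor screen; measures binding of labelled protein to compounds printed on the slide; score merges feature fluorescence at 667 nm with signal-to-noise.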 The settings on record: higher = more signal.
The nature of test [8]: small-molecule microarray binders of probe aNog, primary screen, biochemical, biotinylated probe, 635/667 nm fluorescence (AID 1115).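 Also: probe is biotinylated aNog protein used at 0.15 µg/mL for 1 h at 4 C; z-score combines 667 nm fluorescence of each spot with its signal to noise.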 The settings on record: higher = more signal.
Test [9] deals with Torsin-1A-interacting protein 1 (Homo sapiens) (UniProt Q5JTV8). The test can be described thus: LAP1 binders from COS7 cell lysate, primary screen, small-molecule microarray, 635/667 nm fluorescence (AID 1116). The settings on record: COS7-hLAP1 lysate binding, 635 nm fluorescence, higher = more signal.
For test [10], the target named is Alpha-bungarotoxin (Bungarus multicinctus) (UniProt P60615). Description: alpha-bungarotoxin binders on microarray, profiling panel, artefact control for SMM control protein annotation, biochemical, small-molecule microarray, Alexa647 label, 635/667 nm fluorescence (AID 1117). The conditions noted are these: alpha-BTX-A647 binding fluorescence, higher = more signal.
Sequence of Alpha-bungarotoxin (Bungarus multicinctus) (P60615 whole entry, looked up): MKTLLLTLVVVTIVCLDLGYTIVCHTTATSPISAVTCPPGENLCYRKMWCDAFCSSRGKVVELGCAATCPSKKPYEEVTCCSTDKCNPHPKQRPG

Sequence of Left-right determination factor 2 (Homo sapiens) (O00292 whole entry, looked up): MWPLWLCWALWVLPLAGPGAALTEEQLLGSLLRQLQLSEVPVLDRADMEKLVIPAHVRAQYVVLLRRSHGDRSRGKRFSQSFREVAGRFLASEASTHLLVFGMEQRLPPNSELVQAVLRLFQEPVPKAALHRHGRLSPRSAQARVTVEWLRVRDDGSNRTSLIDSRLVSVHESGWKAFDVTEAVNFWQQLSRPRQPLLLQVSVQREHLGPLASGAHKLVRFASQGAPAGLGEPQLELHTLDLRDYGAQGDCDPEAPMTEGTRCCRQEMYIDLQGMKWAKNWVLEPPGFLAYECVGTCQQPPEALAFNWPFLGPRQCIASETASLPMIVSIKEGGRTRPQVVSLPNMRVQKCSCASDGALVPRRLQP
Sequence of Torsin-1A-interacting protein 1 (Homo sapiens) (Q5JTV8 whole entry, looked up): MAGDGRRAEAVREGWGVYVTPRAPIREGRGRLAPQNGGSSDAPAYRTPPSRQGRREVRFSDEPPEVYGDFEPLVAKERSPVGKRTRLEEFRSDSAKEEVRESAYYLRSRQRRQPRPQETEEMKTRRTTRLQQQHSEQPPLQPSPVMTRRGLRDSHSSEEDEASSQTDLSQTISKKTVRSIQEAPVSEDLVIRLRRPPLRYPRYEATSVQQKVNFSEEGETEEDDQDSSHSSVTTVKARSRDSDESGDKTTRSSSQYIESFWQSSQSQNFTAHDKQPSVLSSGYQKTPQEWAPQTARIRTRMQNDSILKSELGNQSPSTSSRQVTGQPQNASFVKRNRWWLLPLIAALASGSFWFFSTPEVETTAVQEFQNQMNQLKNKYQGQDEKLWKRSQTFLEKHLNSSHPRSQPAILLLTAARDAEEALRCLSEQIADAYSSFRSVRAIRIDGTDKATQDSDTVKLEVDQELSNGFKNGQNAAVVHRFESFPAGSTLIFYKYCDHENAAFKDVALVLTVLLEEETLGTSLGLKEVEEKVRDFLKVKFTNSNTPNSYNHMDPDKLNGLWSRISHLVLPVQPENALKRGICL

For the compound `COCCOC(=O)N1C(=O)[C@@]2(c3cc(C#CCCO)ccc31)[C@H](c1ccc(OCCO)cc1)N1[C@H](c3ccccc3)[C@H](c3ccccc3)OC(=O)[C@H]1[C@@H]2C(=O)Nc1nc2ccccc2s1`, the composite z-score is 0.281 in [1]; 0.95 in [3]; 0.751 in [4]; 0.682 in [5]; -0.0977 in test [6]; 0.626 in test [7]. For the same compound, the composite z-score in test [8] was 0.0947; in test [9] it was 1.08; in test [10] it was 1.96. In test [2], this compound showed a z-score of -1.13.

With `COC(=O)[C@@H]1N=C(c2ccc(OCCCO)cc2)O[C@@H]1C`, the composite z-score in test [1] is 0.783; in test [3], 0.309; in [4], -0.226; in [5], -1.2; in [6], -0.148; in test [7] it was 0.233. In addition, the figures for the composite z-score in test [8], in [9] and in [10] were -0.356, 1.71 and -0.294, respectively. In test [2], this compound registered a z-score of 2.62.

Turning to `CCOC(=O)C1=CC[C@@H](c2ccccc2F)N(S(=O)(=O)c2ccc(C)cc2)[C@H]1c1ccccc1`, the composite z-score was 1.34 in test [1]; 0.364 in test [3]; 0.509 in test [4]; -0.355 in test [5]; -0.0924 in test [6]; -0.0866 in test [7]. In addition, the composite z-score was -0.473 in [8], 0.292 in test [9] and 0.42 in [10]. Moreover, in test [2], the z-score was -1.43.

As for `COc1ccc([Si](C)(C)[C@H]2[C@H](CC(=O)N3CCC[C@H]3CO)O[C@@]3(C(=O)N(Cc4ccc(N5CCOC5=O)cc4)c4ccccc43)[C@@H]2C)cc1`, the composite z-score in test [1] was 1.37; in test [3], 0.75; in test [4] it was 0.655; in test [5], 0.0967; in [6], 0.0194; in test [7], -0.223. Besides, the results for the composite z-score in test [8], in test [9] and in test [10] were -0.172, 0.833 and 1.08, respectively. In addition, the z-score in test [2] is -2.52.

Turning to `CCN(CC)c1ccc(N2CC=CC34O[C@@H]5/C=C\CCCOC(=O)C5[C@H]3C(=O)N(C(C)CO)[C@@H]4C2=O)cc1` (stereo not given in full), the composite z-score in test [1] is -0.0836; in [3], -0.469; in test [4], -0.479; in [5], -0.619; in [6], -0.0405; in test [7] it was 0.297. In addition, the composite z-score was 0.0073 in [8], -0.421 in test [9] and 1.04 in [10]. Further, the z-score in test [2] is -0.261.

Take `CCCC=C(CCC)[C@@H](NP(=O)(c1ccccc1)c1ccccc1)c1ccc(-c2ccccc2)cc1`: the composite z-score came out at 1.23 in test [1]; 0.53 in test [3]; 0.877 in test [4]; 0.796 in [5]; 0.328 in test [6]; 0.972 in test [7]. Also, the composite z-score in [8] came to 1.35; in test [9], 0.946; in [10], 1.3. Further, the z-score in test [2] was -2.72.

For `CCCCC[C@H]1OC[C@@]23C=C(Br)[C@@H](CC12)[C@@]1(CO1)C3=O` (stereo not given in full), the composite z-score is 0.299 in [1]; 0.058 in test [3]; -0.554 in test [4]; -1.31 in [5]; -0.16 in test [6]; 0.0796 in test [7]. The composite z-score is -0.183 in test [8], -0.574 in [9] and -0.284 in test [10]. This compound also showed a z-score in [2] of -2.3.

`[N-]=[N+]=Nc1ccccc1C[C@@]1(C(N)=O)N=C(c2ccc(OCCCO)cc2)O[C@@H]1c1ccccc1N=[N+]=[N-]`: the composite z-score in test [1] is 1.03; in test [3] it was -0.0762; in [4], 1.51; in test [5] it was 0.827; in test [6] it was -0.132; in test [7], 0.0948. Also, the composite z-score in test [8] was -0.722; in test [9], 1.01; in test [10] it was 1.09. Besides, the z-score in [2] was -2.35.

Turning to `COc1ccc([Si](C)(C)[C@@H]2[C@@H](CCO)O[C@]3(C(=O)N(Cc4ccccc4)c4ccc(N5CCOC5=O)cc43)[C@H]2C)cc1`, the composite z-score is 1.35 in test [1]; 0.217 in test [3]; 0.623 in [4]; 0.521 in test [5]; 0.394 in [6]; -0.0793 in [7]. Also, the composite z-score is 0.0139 in test [8], 0.855 in test [9] and 1.09 in [10]. The z-score in test [2] is -4.17.

`C=C[C@H]1C(C(=O)OCC)=CC[C@@H](c2ccccc2)N1S(=O)(=O)c1ccc(C)cc1`: the composite z-score in test [1] is 1.4; in test [3], 0.0641; in test [4], 0.577; in test [5], -0.0986; in test [6] it was 0.0077; in [7] it was -0.181. For the same compound, the composite z-score is -0.289 in [8], 0.325 in test [9] and 0.621 in test [10]. The compound also had a z-score in [2] of -2.78.

Turning to `CC(C)C(CO)N1C(=O)[C@@H]2C3C(=O)OCCC/C=C\[C@H]3OC23C=CCN(Cn2nnc4ccccc42)C(=O)[C@@H]13` (stereo not given in full), the composite z-score in test [1] was 1.32; in test [3], -0.874; in test [4], -0.42; in test [5], 0.0878; in test [6], -0.202; in test [7] it was -0.229. Also, the composite z-score in [8] is 0.407; in [9], 1.92; in test [10], -1.15. In [2], this compound registered a z-score of 0.236.

In the case of `COCCOC(=O)N1C(=O)[C@@]2(c3cc(C#CC4(O)CCCCCC4)ccc31)[C@H](C(=O)Nc1nc3ccccc3s1)[C@H]1C(=O)O[C@H](c3ccccc3)[C@H](c3ccccc3)N1[C@@H]2c1ccc(O)cc1`, the composite z-score in test [1] is 1.37; in test [3], 1; in test [4] it was 1.29; in test [5], 0.102; in [6] it was -0.18; in test [7], -0.0849. For the same compound, the composite z-score in [8] is -0.188; in test [9], 0.286; in test [10], 1.1. In addition, the z-score in test [2] is -0.895.

(Values after PubChem BioAssay.)
